This is an account of results in PubChem BioAssay AID2685 (National Center for Advancing Translational Sciences (NCATS), 2010).

Hit rate of the full screen: of about 320,000 compounds, about 2,100 (0.66%) were called active. Roughly 53% stayed inconclusive and do not appear here. The call rests on the fitted dose curve; in most records, active means well fitted inhibition curve with a large enough effect in the signal ratio, with a control signal flat (not every such curve was filed as active); inconclusive means small, poorly fitted or top-dose-only effect, or effect the other way, or a change in a side signal; inactive means flat fitted curve, though single readings scatter; the % refers to the signal ratio. What follows is part of a selection rich in actives, with near analogues and random picks from the rest.
Potency means the concentration at half of the fitted maximal effect.

This assay in a line: qHTS Assay for Lipid Storage Modulators in Drosophila S3 Cells.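 On cell number change: cells counted by Cell Tracker Red CMTPX staining in the red channel.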 As to conditions: BODIPY lipid droplet fluorescence, 18-24 h, cells fed with added oleic acid; cell number change: measured here: cell count max response; series mostly up to 46.1 µM. The gist of the method: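 Laser-scanning cytometry quantifies lipid droplet accumulation (500–530 nm total intensity; droplet/cell object ratio) in oleic acid-fed (400 uM added) Drosophila S3 cells treated with a concentration series. 20 uM Triacsin C defined 100% inhibition.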
As for `O=C(CN1C(=O)NC2(CCCCC2)C1=O)Nc1cccc(S(=O)(=O)N2CCOCC2)c1`, the Potency result was “inactive” and the cell number change is -0.223%. The matching figures for `CCOc1ccc(NC(=O)CCS(=O)(=O)c2ccc(C)cc2)cc1`: “inactive” and 9.92%. For the compound `COc1cccc(OCc2cc(C(=O)N3CCN(C(C)=O)CC3)no2)c1`, the Potency entry was “inactive” and the cell number change was determined as 19%. `O=C(CCCN1C(=O)/C(=C\c2cccs2)SC1=S)Nc1cc([N+](=O)[O-])ccc1O`: the Potency entry is “inactive”. On to `COc1ccc(S(=O)(=O)N2CCC(C(=O)N[C@H](C(=O)N3CCCC3)C(C)C)CC2)cc1`, for which the Potency entry was “inactive”. On to `O=C(CCC(=O)c1ccccc1)NCCc1c[nH]c2ccccc12`, for which the Potency result is “inactive” and the cell number change was -0.682%.

In the case of `CCCCn1c(CNC(=O)C(C)(C)C)nc2ccccc21`, the Potency entry was “inactive” and the cell number change was -1.23%.

With `Cc1cccc(OCC(=O)NCc2cc(C)nc3ccccc23)c1`, the Potency entry is “inactive” and the cell number change was found to be -5.05%. With `COC(=O)CSc1nc(N2CCOCC2)c2c(c1C#N)CC(C)(C)N(C)C2`, the Potency entry is “inactive” and the cell number change is 15.3%. Regarding `N#C/C(=C\c1cccc([N+](=O)[O-])c1)c1nnc2n1CCCCC2`, the Potency was 4.11 µM (active). Turning to `CCCSc1ccc(-c2nn(-c3ccccc3)cc2/C=C(/C#N)C(=O)N2CCOCC2)cc1`, the Potency entry was “inactive” and the cell number change is -5%. Take `COc1ccccc1CCC(=O)Nc1cccc(S(=O)(=O)N2CCOCC2)c1`: the Potency result is “inactive” and the cell number change stood at 12.7%. Turning to `CC1(C)N=C(/C=N/O)CN1O`, the Potency is 6.51 µM (active) and the cell number change is 1.43%. Turning to `CN1CCN(C(c2ccccn2)c2cc(Cl)c3cccnc3c2O)CC1` (stereo not drawn), the Potency entry was “inactive”.

On to `Cc1ccc(C2=NCCn3c2c2ccc([N+](=O)[O-])cc2[n+]3[O-])cc1`, for which the Potency is 0.58 µM (active) and the cell number change was -25.9%. The matching figures for `O=C1C(=O)c2ccccc2C([O-])=C1[n+]1ccccc1`: “inactive” and 19.4%.

Turning to `Cc1cc(C)cc(OCCCCn2cncn2)c1`, the Potency entry was “inactive” and the cell number change was 7.77%. With `Cc1cc(C)c(OCC(=O)Nc2ccc3c(c2)OCO3)cc1C`, the Potency result is “inactive”.

For the compound `COc1cc(OC)c(/C=N/NC(=O)Cn2nc([N+](=O)[O-])cc2C)c(OC)c1`, the Potency entry is “inactive”. With `CC1(CCc2ccccc2)NC(=O)N(CC(=O)O)C1=O` (stereo not drawn), the Potency result was “inactive” and the cell number change worked out at -3.79%.

Take `CCCCCn1c(=O)[nH]c2cc(C(=O)N3CCN(C(=O)OCC)CC3)ccc2c1=O`: the Potency is 3.66 µM (active). For the compound `CCOC(=O)CCn1cc(F)c(=O)n(Cc2ccccc2)c1=O`, the Potency entry is “inactive” and the cell number change is 12.1%. For the compound `COc1ccc(-c2nc(CS(=O)(=O)CC(=O)NCc3cccc(Br)c3)c(C)o2)cc1`, the Potency was 13 µM (active) and the cell number change is 10.1%.

As to `COc1ccc(S(=O)Cc2ccc(C(=O)NC3CC3)o2)cc1` (stereo not drawn), the Potency result is “inactive” and the cell number change is 13.8%.

With `CCOC(=O)c1ccccc1NC(=S)N1CCC(C)CC1`, the Potency entry was “inactive” and the cell number change was -4.08%. The matching figures for `CCCCc1cc(=O)oc2c(C)c(OCC(=O)NCCN3CCOCC3)ccc12`: 8.2 µM (active) and -17%. Take `O=C(NC(Nc1nc2ccc([N+](=O)[O-])cc2s1)(C(F)(F)F)C(F)(F)F)c1ccccc1Cl`: the Potency is 5.8 µM (active) and the cell number change worked out at -26.5%. `Cc1ccc2ncnc(Nc3cccc(C(=O)O)c3)c2c1`: the Potency entry is “inactive” and the cell number change was -1.09%. In the case of `Clc1ccc(-c2nnc(N3CCOCC3)o2)cc1`, the Potency entry was “inactive” and the cell number change worked out at 3.72%. The matching figures for `COCCn1ccc2c(OCC(=O)NCc3ccccc3)cccc2c1=O`: “inactive” and -6.52%. Regarding `COc1ccccc1NC(=O)CCc1c(C)[nH]c(=O)c(C#N)c1C`, the Potency result was “inactive” and the cell number change was 16.5%.

`Cc1ccc(OCCCCN2CCc3ccccc3C2)cc1`: the Potency entry was “inactive” and the cell number change was -8.99%. Regarding `Cc1cc2[nH]c(=O)c(=O)[nH]c2cc1S(=O)(=O)Nc1cccc(C)c1C`, the Potency entry is “inactive” and the cell number change was found to be -1.15%.

With `CCn1c(SCC(=O)N2CCCC2)nc2ccccc2c1=O`, the Potency result was “inactive” and the cell number change is -13.8%. For `CCOC(=O)c1c(C)nc(-c2ccccc2)nc1N`, the Potency entry was “inactive” and the cell number change amounted to 1.72%. In the case of `COc1ccc(-n2c(=O)c(CCC(=O)NCCc3ccccc3F)nc3ccccc32)cc1`, the Potency is 18.4 µM (active) and the cell number change stood at 2.07%. Regarding `O=C(COC(=O)Cn1cnc2ccccc21)NCCc1ccc(Cl)cc1`, the Potency is 8.2 µM (active) and the cell number change was 22.6%. Turning to `O=c1c(Cl)c(NCc2ccc(F)cc2Cl)cnn1C12CC3CC(CC(C3)C1)C2`, the Potency entry was “inactive” and the cell number change came to -5.4%. Turning to `O=C(CN1C(=O)COc2ccccc21)Nc1ccc2c(c1)OCCO2`, the Potency result is “inactive” and the cell number change was 3.43%. Turning to `O=C(Nc1cccnc1)c1ccc([N+](=O)[O-])o1`, the Potency result was “inactive”.

With `CS(=O)(=O)N(CC(=O)N1CCCCC1)c1ccc(Cl)c(C(F)(F)F)c1`, the Potency entry was “inactive” and the cell number change turned out to be 0.64%. On to `O=C(Nc1nnc(-c2ccccc2)s1)c1cccc(S(=O)(=O)N2CCOCC2)c1`, for which the Potency entry is “inactive” and the cell number change was -9.5%.

In the case of `COc1ccc(NC(=O)Nc2ccc3c(c2)CCC3)c(OC)c1`, the Potency entry was “inactive” and the cell number change is 9.57%.

`CCOC(=O)N1CCN(C(=O)C2CCN(S(=O)(=O)N3CCC4(CC3)OCCO4)CC2)CC1`: the Potency result was “inactive”. For the compound `CCOC(=O)C1(Cc2cccc(OC)c2)CCN(Cc2cc(OC)ccc2OC)CC1`, the Potency result is “inactive” and the cell number change was found to be -22.3%. With `CCOC(=O)c1c(C)[nH]c(C=C2C(=O)CCCC2=O)c1O`, the Potency result was “inactive” and the cell number change was -4.56%. Consider `Cc1[nH]c2ccccc2c1C(c1ccccn1)N1CCC(C(N)=O)CC1` (stereo not drawn), for which the Potency result was “inactive” and the cell number change was -13.7%. Consider `O=C(CCCN1C(=O)/C(=C/c2ccccc2Cl)SC1=S)NCCCN1CCOCC1`, for which the Potency result is “inactive” and the cell number change is 16.8%.

`COc1ccc(S(=O)(=O)N2CCOC2CNC(=O)C(=O)NCc2ccncc2)cc1` (stereo not drawn): the Potency entry is “inactive” and the cell number change was -15.1%. `CCOC(=O)[C@@H]1[C@H]2COc3ccccc3[C@H]2N2C(=O)N(c3ccc(C(F)(F)F)cc3)C(=O)[C@]12C`: the Potency is 1.46 µM (active) and the cell number change turned out to be 21.9%.

With `COc1ccccc1NC(=O)C1=C(C)Nc2nnnn2C1c1cc(Br)ccc1OC` (stereo not drawn), the Potency entry was “inactive” and the cell number change worked out at 1.78%. On to `COc1cccc(NC(=O)C2C3C=CC4(O3)C2C(=O)N(CCCN2CCCCC2)C4C(=O)NC2CCCCC2)c1` (stereo not drawn), for which the Potency result is “inactive” and the cell number change turned out to be 1.59%. In the case of `CCc1noc(C)c1C(=O)Nc1cccc2ncccc12`, the Potency was 2.31 µM (active) and the cell number change is -8.65%. The corresponding values for `CN(C)S(=O)(=O)c1ccc(C(=O)NCCOc2ccc(F)cc2)cc1` are 18.4 µM (active) and 5.77%.

As for `COc1ccc(-n2nc(C(=O)NCC(=O)N(C)Cc3ccccc3)c3ccccc3c2=O)c(OC)c1`, the Potency result is “inactive” and the cell number change was 9.58%.

Take `COc1ccc(CCNC(=O)CCCOc2cccc(C)c2C)cc1OC`: the Potency was 6.51 µM (active) and the cell number change is -23.6%. As to `N#Cc1c(-c2ccc3c(c2)OCO3)cc[nH]c1=O`, the Potency result is “inactive” and the cell number change was 17.2%. For `Cc1nc(C)c(C(=O)OCC(=O)NCCc2ccc(S(N)(=O)=O)cc2)s1`, the Potency entry is “inactive” and the cell number change was 5.35%. The matching figures for `COc1ccc(OC)c(S(=O)(=O)N2CCC(C(=O)N3CCOCC3)CC2)c1`: “inactive” and 23.2%.

As to `CC(C)(C)C1CCC(=O)N(CCSc2ccccc2)CC1` (stereo not drawn), the Potency was 6.51 µM (active) and the cell number change was -4.53%.

Take `COc1ccc(S(=O)(=O)N(CC(=O)NCc2ccco2)c2ccccc2)cc1`: the Potency result was “inactive”. For the compound `CNc1c(NS(=O)(=O)c2cc(OC)ccc2OC)c(=O)oc2ccccc12`, the Potency entry is “inactive” and the cell number change was -19.8%. In the case of `O=C(Nc1cccc(OC(=O)c2ccc(Br)o2)c1)c1ccccc1`, the Potency entry is “inactive” and the cell number change is 11.8%. The corresponding values for `O=C1OCc2cc(-n3cccc3)ccc21` are “inactive” and -1.52%. For the compound `O=C(NCC(=O)N(Cc1cccs1)C(C(=O)NC1CCCC1)c1ccncc1)c1ccco1` (stereo not drawn), the Potency result was “inactive”.

With `CC(=O)Nc1ccc(SCCN2CC[C@@H](C(C)(C)C)CCC2=O)cc1`, the Potency entry is “inactive” and the cell number change is -1.32%. Regarding `COC(=O)c1c(NC(=O)CN2C(=O)NC3(CCC(C)CC3)C2=O)sc2c1CCC2` (stereo not drawn), the Potency entry is “inactive” and the cell number change was -11.8%.
